# Source: PubChem BioAssay (Tox21)
# Records with an inconclusive call do not appear. The source made the active and inactive calls. The call rests on the fitted dose curve; in most records, active means well fitted cell-killing curve with a large enough effect in the repeat runs; inconclusive means weak or mixed curves, or effect the other way; inactive means flat fitted curve, though single readings scatter.
# Test: cAMP Responsive Elements (CRE) small molecule agonists, cell-based qHTS assay: qHTS cell viability counter screen (AID 2060914); further: nearly all actives have a fitted effect of over 50% in size
# Settings: CRE-bla HEK293T viability, CellTiter-Glo luminescence, 5 h; series mostly up to 92.4 µM; activity change, negative = cytotoxicity: at the top concentration
# Procedure, shortened: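 HEK 293T CRE-bla; DMEM + 10% dialyzed FBS, 25 mM HEPES; 18 h pre-incubation; compound 3 h, 37 °C/5% CO2; CellTiter-Glo added after reporter read; luminescence after 30 min RT.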
# On the % scale 0 is the no-effect control and ±100 the full control effect; potency means the concentration at half of the fitted maximal effect.
Structure (SMILES),Potency,"activity change, negative = cytotoxicity"
O=[N+]([O-])c1cccc2ccccc12,inactive,–
NC(=S)Nc1ccccc1,–,8.38% (inactive)
CC(C)CCCCCOC(=O)c1ccccc1C(=O)OCCCCCC(C)C,–,0.531% (inactive)
Cc1cnc(C2=NC(C)(C(C)C)C(=O)N2)c(C(=O)O)c1 (stereo not given),–,1.29% (inactive)
O=[N+]([O-])c1cccc2c([N+](=O)[O-])cccc12,61.4 µM (active),–
CC(C)=CC1C(C(=O)OC(C#N)c2cccc(Oc3ccccc3)c2)C1(C)C (stereo not given),–,-17.6% (inactive)
C/C=C/C=O,–,2.22% (inactive)
ClCOCCl,–,-9.93% (inactive)
CC(C)OC(=O)C(O)(c1ccc(Cl)cc1)c1ccc(Cl)cc1,–,-26.5% (inactive)
COc1cnc(OC)n2nc(NS(=O)(=O)c3c(OCC(F)F)cccc3C(F)(F)F)nc12,–,4.27% (inactive)
CCC(C)c1cccc(C(C)CC)c1O (stereo not given),–,-10.1% (inactive)
CC(C)(c1ccc(O)c(-c2ccccc2)c1)c1ccc(O)c(-c2ccccc2)c1,61.1 µM (active),–
N#Cc1cc(Br)c(O)c(Br)c1,–,-9.16% (inactive)
CCC(C)C(C)(COC(N)=O)COC(N)=O (stereo not given),–,10.2% [at 42.5 µM] (inactive)
CCNc1nc(Cl)nc(NC(C)C)n1,inactive,–
